According to the supplement of paper PMC11417369:
Whole data set: some 25,000 sequences, median “ln(normalized median fluorescence intensity)” near 6.7, cut for the highest 2% near 10. The entries come from a sample that favours the highest values as a whole.

Each sequence was assayed on PfHDP1 homeodomain (GST-tagged) (assay: gcPBM binding intensity (ln(normalized median fluorescence intensity)); higher = stronger DNA binding).
Summary of the method: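 In this array assay, P. falciparum DNA-binding domains with a GST tag, expressed in E. coli, were applied for 1 h to primer-extended double-stranded 36-bp intergenic genomic probes and negative controls on an Agilent 4 × 180k array. Bound protein was visualised with Alexa488 anti-GST antibody at 488 nm. Binding intensity is the highest Masliner-normalised natural-log median intensity across replicate spots of either probe orientation.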

| Sequence | gcPBM binding intensity (ln) |
| --- | --- |
| AAAATATAATATATTGCACACAAAAAGTGAATTATT [CACACA_site8489] | 10.6 |
| TTTTAAAAAAATATAATACACACCAAAAATATGCAC [CACACA_site2131] | 7.15 |
| ATTGAAAAACCGTTTAGTACATATCATCACGTTTGT [XGTACX_site1295] | 6.04 |
| TAATAAAAAAAGTGCACACACATAATATTTATATAT [CACACA_site7548] | 8.75 |
| CATATATACAGTAACACACACAAAAAAATATGAATA [CACACA_site3996] | 6.91 |
| TGTATTATATATACACAAATATTTATGTGTGTGTTT [XGTACX_negctrl_site475] | 6.71 |
| CATTTTATTTTCTTTGTGCACAAAAATATTTTTTCT | 10.8 |
| ATTAAGTACTAAAAAGTGCAGTTCGGTACTGTGCTT [GTGCAC_site9755] | 6.42 |
| CTAAATTGTTAATAGAGTACATTTGTATAATATAAG [XGTACX_site594] | 6.44 |
| CTACTTAATATTTGTACACACATATTTAACCTACTA [CACACA_site5725] | 7.02 |
| AAAATTTAATATAATGCACACATAAAAAAAAAATCA [CACACA_site7882] | 10.7 |
| AATATTTTATTTTGGGTGCAAAAGAATATTATTTCA | 9.49 |
| ATTTATTTCTTGTTAGTGCACTTTCTTTGGTAAAAT | 10.9 |
| TATATACATATATATACACACATATATATATTTTAT [CACACA_site3788] | 6.65 |
| ATATAACGAATAATTACACACTATAAAAAAAGATCT [CACACA_site2862] | 6.63 |
| TTTTTTTTTTTTTATACACACATTAAAATAAAAAAG [CACACA_site3946] | 6.74 |
| GTATCAATAAAAAACAGTACATATATAATATATTTA [XGTACX_site1083] | 6.24 |
| ATTATTCTATATGAAACATGCATACATTTGTATTTT [TGCATGCA_site823] | 6.53 |
| ATTTATATGAAAATATGTACTTATATAAATTTATTT [XGTACX_site53] | 6.23 |
| TTCGTTCTTTTATGCACACTCAACATATAAATTAAA [CACACA_site1209] | 10.1 |

| Sequence | gcPBM binding intensity (ln) |
| --- | --- |
| TTTTGAAACATATGATGTACACGAACATTTAAAAAA [XGTACX_site474] | 6.6 |
| TTATCATTTGGACACGCACACACACCGAAAAAGAAA [CACACA_site8008] | 7.13 |
| TATATTTATATATTAGTGCACTTTTTGTTAATTTTT | 10.3 |
| GTATATCACACATTTGCATGTTGTCAATAGTTTATC [TGCATGCA_site134] | 6.93 |
| CTTAAAATATATTTAGTGCATATACTAATATATTAT | 8.9 |
| AATATATCAAAAATGATGACATAAATATATTAATTT [GTGCAC_negctrl_site530] | 6.13 |
| ATAAAATATATATGCACACACATATATATTTCATAC [CACACA_site3547] | 10.2 |
| AATTTTTGTTACAAGATGCACTTAATTTTTCTAAAT | 7.92 |
| TTTTTTTAAATTATATGTACATAATTTTAATTTTAT [XGTACX_site5086] | 6.43 |
| AAATATAATATATGCACACATACATACATATATATA [CACACA_site104] | 10.3 |
| ACATTAACATTGTTGGTGCAAAATTAATATGTTTTT [GTGCAC_site9673] | 10.7 |
| AAATAATATAAATACACACACACATATATAAATACA [CACACA_site4465] | 7.06 |
| AATGTGCACACGCGTACACACAAAAAAAGAAAAAAA [CACACA_site7031] | 10.2 |
| TTCTTTTTTCGACACACACACACAAGAAGATATATA [CACACA_site7456] | 7.11 |
| AATTCTTTATTATATGCACACGTACATATAATATAT [CACACA_site8621] | 9.66 |
| ATATATAATTTTTACACACGCAATAAATATATATAT [CACACA_site4283] | 7.7 |
| GTATAAAAATTTAGGAGTACAATATATTTATAATAT [XGTACX_site2127] | 6.5 |
| AAGAGAAAAATATGGTTGCACTAAAAATATATATTT | 8.26 |
| TATATTTTATATATGGTGCAACTTTTATTTAAATAA | 10.7 |
| AGAATTAAAAACAGTTGTACAAAAAGTTGTATAAAT [XGTACX_site411] | 7.41 |

| Sequence | gcPBM binding intensity (ln) |
| --- | --- |
| TTTATTGCTCTATATGCACACCTTAATTCTTCATTT [CACACA_site8682] | 11.1 |
| GCCAATAAAGATGTGGTGCATTATATATATATATAT | 10.7 |
| TTTACATTTATGTGCACACATTCCATTTGAAAGTAA [CACACA_site1953] | 10.9 |
| AAAATAAATAAATACACACACACGAATATATATATA [CACACA_site1683] | 8.57 |
| ATATTATATATATAGGTGCGAGTATTTTATAAATAT [GTGCAC_site9889] | 6.93 |
| CAACATTAATATAAAGCACACATATATATAATATAT [CACACA_site8064] | 6.39 |
| TATGTATGTATTAATGCGCACACAAAAAATAACAAT [CACACA_site8551] | 7.73 |
| AATATAATATAATGCACACATAAAAAAAAAAAAAAA [CACACA_site304] | 10.9 |
| TTTGTATTACGTTTGTGTACATATACAATGTGTTTT [XGTACX_site7708] | 6.38 |
| CCCACAGACGGACACACACACACACCGACACATATA [CACACA_site4356] | 7.01 |
| TGATATTTAAATTTTGCACACGCATATGAAATTAGG [CACACA_site1034] | 10.1 |
| ACAAAAAAATAAGGTGCACACAAAAAAAAAAAAAAA [CACACA_site8171] | 9.22 |
| TTCTTTTTCCAATTTGCACACCACAAAATTATATAT [CACACA_site2909] | 10.6 |
| ATACTATAATATAAAACACACATATGTACCTTCTAA [CACACA_site7323] | 6.67 |
| TGTAAATTATAACGTGCACACATATTTAAAATGAAA [CACACA_site8915] | 9.88 |
| ATAATAAAATGGAGAGTGCATACATGTTTATTTTAT | 7.7 |
| ATTATCAATATGAAGGTGCATTTAAATAATATTTAC | 9.62 |
| AAAGAAATGAAATATACACACATACCTATATACATA [CACACA_site7817] | 6.63 |
| ATGTGCACATATAAAAGTACACGCACATATATATAT [XGTACX_site1238] | 11 |
| ATATAATATATATATTGTACATATATTTATAAGCAT [XGTACX_site3726] | 6.5 |
